Assay results from PubChem BioAssay AID504803 (The Scripps Research Institute Molecular Screening Center, 2011).
Among all 340,000 compounds or so, about 1,700 (0.5%) were called active. Cut-off read from the data, not from the text of the source: active = inhibition above about 36%; inactive = the rest. Many of the other results were omitted from the sample, so actives are more common in it than they were.

Each molecule was assayed against Serine protease HTRA1 (Homo sapiens) (UniProt Q92743) (assay: HTRA1 serine protease inhibitors, primary screen, biochemical, fluorescence polarization, HTS (AID 504803;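 note: 0% = enzyme with DMSO and 100% = wells lacking enzyme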)). Conditions: recombinant HTRA1, FP-rhodamine activity-based probe, at 5.96 µM, hits give high values.
Serine protease HTRA1 (Homo sapiens), sequence (Q92743 whole entry, looked up): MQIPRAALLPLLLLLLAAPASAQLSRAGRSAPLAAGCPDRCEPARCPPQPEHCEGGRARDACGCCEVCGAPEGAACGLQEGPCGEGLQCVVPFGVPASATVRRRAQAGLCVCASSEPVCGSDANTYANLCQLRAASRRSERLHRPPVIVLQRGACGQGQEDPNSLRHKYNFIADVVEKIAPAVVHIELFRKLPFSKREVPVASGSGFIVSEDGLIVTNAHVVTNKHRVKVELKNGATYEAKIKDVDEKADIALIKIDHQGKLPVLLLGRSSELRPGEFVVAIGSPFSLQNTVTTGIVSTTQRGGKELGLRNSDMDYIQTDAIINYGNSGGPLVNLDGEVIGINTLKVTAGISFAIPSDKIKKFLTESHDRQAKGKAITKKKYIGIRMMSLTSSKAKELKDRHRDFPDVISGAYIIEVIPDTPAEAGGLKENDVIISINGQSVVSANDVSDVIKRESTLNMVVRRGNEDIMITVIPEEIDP

| SMILES | inhibition |
| --- | --- |
| NC1=CC(=O)C(=O)c2cccnc21 | 38.3% (active) |
| CCOc1c2ccc(C(=O)NCc3ccc(OC(F)(F)F)cc3)cc2nn1C | -3.97% (inactive) |
| C[C@H]1CN([C@@H](C)CO)C(=O)CCCn2cc(nn2)CO[C@@H]1CN(C)S(=O)(=O)c1ccc(-n2cccn2)cc1 | -3.1% (inactive) |
| Oc1ccc2ccccc2c1N=Nc1nccs1 | 44.7% (active) |
| COCCNC(=O)/C(C#N)=C/c1cccc(OCc2ccccc2)c1 | -21.2% (inactive) |
| O=C(N/N=C\c1cccnc1)c1cc(-c2ccccc2)nc2c(Cl)cccc12 | -44% (inactive) |
| COc1ccc(C=C2CCC3C(CCCC34OCCO4)C2=O)cc1 (stereo not given) | -8.69% (inactive) |
| COc1cc2c(cc1OC)C(c1ccccc1Br)NC(=O)C2 (stereo not given) | -6.31% (inactive) |
| COc1ccc(S(=O)(=O)N(C)C[C@H]2OCc3cnnn3CCCC(=O)N([C@H](C)CO)C[C@H]2C)cc1 | 0.5% (inactive) |
| N#CC1(Nc2ccc3c4c(cccc24)CC3)CCCCC1 | 33.2% (inactive) |
| C[C@H](O)[C@@H]1C(=O)N2CCc3c([nH]c4ccccc34)[C@@H]2C[C@@H]1N(C)C(=O)Nc1ccc(F)cc1 | -1.56% (inactive) |
| O=C(OCc1ccccc1)N1CCC2CC1c1cc(N3CCN(S(=O)(=O)c4cc(Cl)cc(Cl)c4)CC3)ccc12 (stereo not given) | -4.06% (inactive) |
| COc1ccc(CN2C(=O)C(CC(=O)NCCCCc3ccccc3)CC(C(=O)N3CCOCC3)=C2C)cc1 (stereo not given) | 5.2% (inactive) |
| Clc1ccc(C2=CSC3=Nc4cccc5cccc(c45)N23)cc1 | 44.2% (active) |
| Cc1ccn2c(-c3csc(Nc4ccc(C(=O)O)cc4)n3)c(C)nc2c1 | -2.27% (inactive) |
| CC(=O)N/N=C(\C)c1ccc(Br)cc1Br | 2.26% (inactive) |
| CCOc1ccc(CCN2C(=O)c3cccnc3C2=O)cc1OCC | -1.21% (inactive) |
| CC1=C(C(=O)N2CCOCC2)CC(CC(=O)NCc2ccco2)C(=O)N1Cc1ccc(F)cc1 (stereo not given) | 4.18% (inactive) |
| C[C@@H]1CN([C@@H](C)CO)C(=O)c2cc(Br)cnc2O[C@@H]1CN(C)C(=O)C1CCCCC1 | 2.18% (inactive) |
| COc1ccc(-c2ccc(CN3C(CC(C)C)C(=O)N(Cc4cn(CC5CCCCC5)nn4)CCS3(=O)=O)cc2)cc1 (stereo not given) | -45.1% (inactive) |
| COc1cc(C)c(CN2CCN(C(=O)CCC(=O)c3ccc(C)s3)CC2)cc1OC | 6.95% (inactive) |
| C[C@H](CO)N1C[C@H](C)[C@@H](CN(C)C(=O)c2cccc(F)c2)Oc2cc(-c3cncnc3)ccc2S1(=O)=O | 2.58% (inactive) |
| CCCCN1C(=O)C(CC(=O)NCc2cccs2)CC(C(=O)N2CCOCC2)=C1C (stereo not given) | 1.73% (inactive) |

| SMILES | inhibition |
| --- | --- |
| O=C(N/N=C/c1ccc(O)c(O)c1)C1c2ccccc2Oc2ccccc21 | 68.8% (active) |
| COC(=O)c1ccccc1N=NNc1ccc([N+](=O)[O-])cc1 | 3.36% (inactive) |
| Cc1cc(C(=O)N/N=C/c2ccc(O)c([N+](=O)[O-])c2)c(C)n1-c1ccc(F)cc1 | 45.1% (active) |
| Cc1cc(-c2csc(N)n2)c(C)n1Cc1ccccc1 | 37.6% (active) |
| CCc1cccc(CC)c1N1C(=O)CC(Sc2ccccc2N)C1=O (stereo not given) | 2.44% (inactive) |
| CNC(=S)NNC(=O)c1sccc1OCc1ccccc1 | 5.29% (inactive) |
| CCN(CC)c1ccc(/C=N/NC(=O)c2cnccn2)c(O)c1 | 11.4% (inactive) |
| CC(C)/C=N/NC(=O)c1cc(Br)ccc1O | 6.13% (inactive) |
| C[C@@H]1CN([C@@H](C)CO)C(=O)c2cc(Br)cnc2O[C@H]1CN(C)Cc1ccc(-c2ccccc2)cc1 | -13.1% (inactive) |
| COc1c(O)cc2oc(-c3ccc(O)c(O)c3)cc(=O)c2c1O | 25.7% (inactive) |
| COc1ccc(N2CCN(C3CC(=O)N(c4ccc5c(c4)OCCO5)C3=O)CC2)cc1 (stereo not given) | 4.17% (inactive) |
| Cc1cccc(N2CCN(c3ccc(NC(=O)/C=C\C(=O)O)cc3)CC2)c1 | 52% (active) |
| COc1ccccc1C1=Nc2cccc3cccc(c23)N1 | 60.3% (active) |
| COc1cc(O)c2c(=O)c3c(O)c(O)ccc3oc2c1OC | 53.9% (active) |
| O=NN(CCCl)C(=O)NCCc1cccc[n+]1[O-] | 1.62% (inactive) |
| Cc1ccc([C@H]2N[C@]3(CCCN(CC4CCCCC4)C3=O)[C@H]3C(=O)N(Cc4ccccc4)C(=O)[C@@H]23)cc1 | -16.8% (inactive) |
| O=C1[C@H]2[C@@H](c3ccc(C(F)(F)F)cc3)N[C@]3(CCCN(Cc4ccc(Br)cc4)C3=O)[C@H]2C(=O)N1Cc1ccccc1 | -35.1% (inactive) |
| Cc1ccc(CCNC(=O)CN2C(=O)CSc3ccc(S(=O)(=O)N4CCOCC4)cc32)cc1 | -3.89% (inactive) |
| CC1CCN(C(=O)CSc2nnc(-c3ccco3)n2N)CC1 | 2.17% (inactive) |
| O=C1c2ccccc2C(=O)c2c1cccc2N1CCN(CCO)CC1 | 9.89% (inactive) |
| CC(=N\NC(=O)c1cc(Br)ccc1O)/C(=N/O)C(=O)Nc1ccccc1 | 46.1% (active) |
| C[C@H]1CN([C@@H](C)CO)C(=O)CCCn2cc(nn2)CO[C@@H]1CN(C)S(=O)(=O)c1ccc(-c2ccccc2)cc1 | -3.19% (inactive) |
| Cc1ccc(/C=N/NC(=O)c2cc3ccccc3cc2O)o1 | 50.2% (active) |

| SMILES | inhibition |
| --- | --- |
| CC(C)=C1SC(N2CCN(c3cccc(C)c3)CC2)=NC1=O | -3.36% (inactive) |
| Cc1cc(Cl)ccc1C(=O)C1CCCN(C(=O)c2ccc3c(c2)OCO3)C1 (stereo not given) | -4.58% (inactive) |
| Cc1noc(C)c1S(=O)(=O)N(C)C[C@H]1OCCCC[C@@H](C)Oc2ccc(NC(=O)CCCN(C)C)cc2C(=O)N([C@H](C)CO)C[C@@H]1C | 1.73% (inactive) |
| O=C(N/N=C/c1cccnc1)c1cc2ccccc2cc1O | 41% (active) |
| Cn1nc(N)c2ncc(C(Cl)(Cl)Cl)nc21 | -0.52% (inactive) |
| Oc1ccc(N=Cc2sc3ccccc3c2Cl)cc1 | 65.8% (active) |
| C[C@H]1CN([C@@H](C)CO)C(=O)CCCn2cc(nn2)CO[C@@H]1CN(C)C(=O)Nc1ccccc1 | 2.55% (inactive) |
| Cc1nc2ccccc2nc1CC(O)(c1ccccc1)c1ccccc1 | -14.1% (inactive) |
| Cn1c(CCN2CCN(c3ccccn3)CC2)nc2cc(NS(=O)(=O)c3ccc(F)cc3)ccc21 | -0.52% (inactive) |
| COCC1CCCCN1C(=O)c1cc(COc2ccc(C)c(C)c2)on1 (stereo not given) | -4.09% (inactive) |
| CCCn1c(C)cc(-c2csc(NC(=O)CCc3nc4ccccc4c(=O)[nH]3)n2)c1C | -3.91% (inactive) |
| CCN(CC)CCN(C(=O)c1ccc2c(c1)CCCC2)c1nc2c(OC)cccc2s1 | -19.6% (inactive) |
| Cc1ccc(NC(=O)COc2ccc(/C=N\NC(=O)c3cccnc3)cc2)cc1C | -7.41% (inactive) |
| Cc1noc(C)c1NC(=O)N(C)C[C@@H]1Oc2cc(Br)ccc2S(=O)(=O)N([C@@H](C)CO)C[C@H]1C | 0.21% (inactive) |
| COc1ccc(/C=C/C(=O)c2cc(Br)ccc(=O)c2O)cc1 | 61% (active) |
| CCOC(=O)Cc1ncccc1C(=O)Nc1ccc(OC(F)(F)F)cc1 | -0.74% (inactive) |
| CCCCN1CC(C)(C)[C@H](CC(=O)Nc2ccc(Br)cc2)C1=O | -7.94% (inactive) |
| O=C(c1ccccc1)N1CCN(c2cc(-c3ccccc3)nc3cc(-c4cccc(Cl)c4)nn23)CC1 | -11.5% (inactive) |
| CC(=O)n1c(C=Nc2ccccc2)c(O)c2ccccc21 | -1.27% (inactive) |
| CCc1nc2c(=O)[nH]cnc2o1 | 5.91% (inactive) |
| CC1CCCC(C)N1C(=O)COC(=O)c1ccccc1C(=O)c1ccccc1 (stereo not given) | 0.04% (inactive) |
| CC(C)C1CCN(C(=O)C2CCC(=O)N(C3CCCCCC3)C2)CC1 (stereo not given) | 4.4% (inactive) |
| O=C1NC(Cc2ccccc2)c2nc3ccc(Br)cc3c(=O)n2-c2cc3ccccc3cc21 (stereo not given) | -54.3% (inactive) |

| SMILES | inhibition |
| --- | --- |
| COc1cccc(NC(=O)CN(C)C(=O)c2cc(Cl)nc3ccccc23)c1 | 0.82% (inactive) |
| CCCCCNC(=O)C1c2ccccc2Oc2ccccc21 | 0.55% (inactive) |
| Cn1c(SCC(=O)N/N=C/c2ccc(O)c(O)c2)nc2ccccc21 | 41.2% (active) |
| Cc1ccc(-c2ccc(CN3C(C)C(=O)N(Cc4cn(CCC5OCCCO5)nn4)CCS3(=O)=O)cc2)cc1 (stereo not given) | -6.77% (inactive) |
| Cc1cc(C)nc(N/N=C/c2c(CO)cnc(C)c2O)n1 | 4.05% (inactive) |
| CCc1ccc2c(c1)C1(NN=C(c3ccccc3)S1)C(=O)N2 (stereo not given) | 60.5% (active) |
| COc1cccc2c1C(=O)c1c(O)c3c(c(O)c1C2=O)CC(O)(C(C)=NNC(=O)c1ccc(Cl)c(Cl)c1)CC3OC1CC(N)C(O)C(C)O1 (stereo not given) | 70.5% (active) |
| COc1cccc2c(O)cc(=O)n(C)c12 | -0.49% (inactive) |
| C[C@@H]1CN([C@H](C)CO)C(=O)CCCn2cc(nn2)CO[C@H]1CN(C)S(=O)(=O)c1ccc(Oc2ccccc2)nc1 | 5.67% (inactive) |
| COc1ccc(-c2csc(Nc3cccc(C)n3)n2)cc1OC | 13.4% (inactive) |
| CC(=O)c1ccc(N2CCN(C(=O)CCc3ccccc3)CC2)cc1 | 2.82% (inactive) |
| CCCCCCNC(=O)O[C@H]1CN(C(=O)OC(C)C)N(C(=O)OC(C)C)[C@@H]2CN(S(=O)(=O)c3ccc(C)cc3)C[C@]12O | -18.8% (inactive) |
| COc1cccc2sc(NNC(=O)c3nc4ccccc4s3)nc12 | 39.4% (active) |
| Cc1ccc(NC(=O)c2ccco2)cc1 | 1.31% (inactive) |
| O=C(NN=Cc1ccccc1O)NN=Cc1ccccc1O | 25.9% (inactive) |
| CCOC(=O)C1=C(O)/C(=C/c2cc(C)n(-c3ccccc3)c2C)N=C1C | 20.9% (inactive) |
| CCOc1ccc(/C=N/NC(=O)CSc2ccccn2)cc1O | 9.01% (inactive) |
| Cc1[nH]c2ccccc2c1C(=O)C(=O)NCc1nnnn1-c1cccc(F)c1 | 7.28% (inactive) |
| c1ccc(CNCc2ccc(CNCc3ccccc3)cc2)cc1 | 2.32% (inactive) |
| CNC(=S)NNC(=O)c1cccn(Cc2ccccc2)c1=O | 3.18% (inactive) |
| C[C@@H]1CN([C@@H](C)CO)S(=O)(=O)c2ccc(C#Cc3cccc(F)c3)cc2O[C@H]1CN(C)S(=O)(=O)c1cn(C)cn1 | -25.7% (inactive) |
